For orientation: inhibition means the change of the read-out against control, counted positive when it falls.

We go through 40 compounds from ChEMBL document CHEMBL3433997, “St. Jude Leishmania screening dataset” (2016).

The target of the first assay is Solute carrier family 2, facilitated glucose transporter member 1 (Homo sapiens) (UniProt P11166). The assay is described as follows: ST_JUDE_LEISH: Cytotoxicity at 2uM final concentration against transgenic Leishmania Mexicana promastigotes LmGLUT1 that are glucose transport deficient and complemented with the human glucose transporter GLUT1. Activity is measured by DNA content using SYBR green in vitro. Format: functional.
Chain of Solute carrier family 2, facilitated glucose transporter member 1 (Homo sapiens) (P11166 whole entry): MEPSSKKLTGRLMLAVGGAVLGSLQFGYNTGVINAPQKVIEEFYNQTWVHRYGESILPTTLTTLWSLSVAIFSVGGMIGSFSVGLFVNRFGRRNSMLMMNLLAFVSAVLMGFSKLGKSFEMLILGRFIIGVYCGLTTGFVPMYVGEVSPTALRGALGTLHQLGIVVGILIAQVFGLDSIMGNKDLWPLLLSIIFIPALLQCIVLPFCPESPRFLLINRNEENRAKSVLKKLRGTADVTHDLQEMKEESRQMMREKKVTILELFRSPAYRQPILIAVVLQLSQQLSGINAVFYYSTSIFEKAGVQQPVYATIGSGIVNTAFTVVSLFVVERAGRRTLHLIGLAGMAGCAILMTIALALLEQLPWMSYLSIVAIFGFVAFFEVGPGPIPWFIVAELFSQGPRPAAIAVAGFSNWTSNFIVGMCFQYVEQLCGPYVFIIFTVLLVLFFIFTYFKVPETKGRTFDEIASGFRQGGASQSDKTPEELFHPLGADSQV
In the case of `CCCCCN1CCCC1CNS(=O)(=O)c1ccc(C(=O)Nc2ccc(C(F)(F)F)cc2)cc1` (stereo not given), the inhibition was 4.05%.

Consider `N=C(N)NCCN(Cc1ccccc1)c1ccc(Cl)cc1`, for which the inhibition is 1.36%.

For `COc1ccc(N2CCN(CCCCNC(=O)c3ccc(NC(=O)c4ccc(Cl)c(Cl)c4)cc3)CC2)c(OC)c1`, the inhibition stood at 2.23%.

As to `CN(C(=O)/C=C/c1c(Cl)cccc1Cl)C1CCN(CCCCCNC(=O)/C=C/c2ccc(Cl)c(Cl)c2)CC1`, the inhibition was 2.14%.

Turning to `Nc1nc(N)c2c(ccc3c2ncn3Cc2ccccc2)n1`, the inhibition was 12.9%.

Consider `CNC(=O)c1cncc(/C=C/c2ccccc2S(N)(=O)=O)c1`, for which the inhibition was -0.22%.

As for `CCCc1cc(C)ccc1OCCCON1C(NC(=O)OCC)=NC(NC(=O)OCC)=NC1(C)C`, the inhibition is -0.11%.

With `COc1ccc(-c2ccc(NC(=O)c3cccc(F)c3)cc2)cc1CN1CCCN(C)CC1`, the inhibition was 4.26%.

Consider `COCCN1CCN(Cc2ccc(-c3cccc(-c4nc5ccccc5[nH]4)c3)cc2)CC1`, for which the inhibition is -3.03%.

In the case of `CCCCCC(C)NC[C@@H](O)[C@H](Cc1ccccc1)NC(=O)c1cc(NCC)cc(N2CCCCS2(=O)=O)c1` (stereo not given in full), the inhibition was -0.71%.

For `Cc1ccc(NC(=O)Nc2ccccc2F)cc1-c1ccc(C(=O)Nc2ccncc2)cc1`, the inhibition was 1.42%.

Turning to `CN1CCN(c2ccc(-c3nc4ccc(OCc5cc(Cl)cc(Cl)c5)c(C(N)=O)c4[nH]3)cc2)CC1`, the inhibition was 1.82%.

Regarding `CC(C)Oc1cc(-c2ccc(S(C)(=O)=O)cc2)nc(N(Cc2cccc(F)c2F)Cc2cccc(F)c2F)n1`, the inhibition is -1.85%.

`Cc1cc(Br)cnc1CCCCNC1=NC(=O)CN1C`: the inhibition was found to be 0.57%.

Consider `CC(C)(C)c1ccc2[nH]c(-c3ccc(C(=O)NCc4cccc(C(F)(F)F)c4)cc3)nc2c1`, for which the inhibition is -0.02%.

On to `CN(c1ccc(F)cc1)S(=O)(=O)c1ccc(Cl)c(C(=O)Nc2cccc(C#N)c2)c1`, for which the inhibition came to 4.24%.

As to `Cc1cccc2nc(-c3ccc(-c4ccc(CNCC5CCCO5)cc4)cc3)[nH]c12` (stereo not given), the inhibition is 16.3%.

As to `c1cc(CNCCc2ccncc2)cc(-c2ccc(-c3nc4ccccc4[nH]3)cc2)c1`, the inhibition was 1.46%.

In the case of `COc1ccc(C(C(=O)NC2CCN(C[C@H](O)c3ccnc4ccc(OC)cc34)CC2)N2CCN(c3ccc([N+](=O)[O-])cc3)CC2)cc1` (stereo not given in full), the inhibition is 2.67%.

As for `CNCc1cccc(-c2ccc3ccnc(N)c3c2)c1`, the inhibition is 7.92%.

As to `COc1ccc(S(=O)(=O)N(c2cc(Br)cc3c2OCC3)S(=O)(=O)c2ccc(OC)c(N3CCN(C)CC3)c2)cc1N1CCN(C)CC1`, the inhibition was 0.39%.

For `Cc1cccc(-c2cc3cc(Nc4ccnc5cc(-c6nccs6)ccc45)ccc3[nH]2)c1`, the inhibition came to 1.71%.

In the case of `CC(=O)Nc1nc(C(=O)Nc2cccc(-c3ccc(-c4nc5cccc(C)c5[nH]4)s3)c2)cs1`, the inhibition stood at 6.86%.

Take `CC1(C)N=C(N)N=C(NOCc2ccc(Cl)c(Cl)c2)N1`: the inhibition came out at 1.06%.

`CC[C@H](NC(=O)c1c(CN2CCC(N3CCCCC3)CC2)c(-c2ccccc2)nc2c(Cl)c(O)ccc12)c1ccccc1`: the inhibition amounted to 7.43%.

Consider `O=[N+]([O-])c1cccc(-c2nc(-c3ccc(Br)cc3)[nH]c2-c2ccc(Br)cc2)c1`, for which the inhibition worked out at 2.77%.

Turning to `c1ccc(Oc2ccc(Nc3ccnc(Nc4ccc(OCCN5CCCCC5)cc4)n3)cc2)cc1`, the inhibition is 8.95%.

With `CCc1cn2c3c(cc(C(=O)N[C@@H](Cc4ccccc4)[C@H](O)CN[C@@H](C)CC)cc13)N(C)S(=O)(=O)CC2`, the inhibition amounted to 0.43%.

For `Cc1cc(CNC(c2ccccc2)C2CCC2)cc(C)c1O` (stereo not given), the inhibition was determined as 14.2%.

Take `CCCCCn1c(Sc2ccc(C#N)c([N+](=O)[O-])c2)nnc1-c1ccc(OC)cc1`: the inhibition is 9.26%.

Turning to `COc1cc(Cc2cnc(N)nc2N)c2c(c1OC)OC(C)(C)C=C2`, the inhibition came to 4.17%.

On to `Cc1cc(N2CCOCC2)nc(Nc2ccc(NC(=O)c3cccc4ccccc34)cc2)n1`, for which the inhibition worked out at 7.25%.

With `CC1Cc2ccccc2N1S(=O)(=O)c1cccc(C(=O)Nc2nc(-c3ccccn3)cs2)c1` (stereo not given), the inhibition was found to be 13.8%.

Turning to `CCOc1ccc(-c2nonc2NC(=O)c2ccccc2Cl)cc1OCC`, the inhibition is 5.4%.

In the case of `COc1ccc(CNCc2ccc(-c3cccc(-c4nc5ccccc5[nH]4)c3)cc2)cc1`, the inhibition was 5.98%.

Regarding `Cc1cc(CN2CCCC(OC(c3ccc(F)cc3)c3ccc(F)cc3)C2)ccc1O` (stereo not given), the inhibition was determined as 9.25%.

Turning to `O=C(Nc1ccon1)c1cc(-c2cccnc2)nc2ccc(Cl)cc12`, the inhibition came to 5.01%.

For `Cn1cnc2c(Nc3ccncc3)nc(-c3ccc4c(c3)OCO4)nc21`, the inhibition was determined as 8.06%.

For the compound `CN(C)CCCN1C(=O)c2[nH]nc(-c3ccc(Cl)cc3O)c2C1c1ccc(Cl)cc1` (stereo not given), the inhibition was 0.82%.

On to `COc1ccc(NC(=O)/C=C/c2ccccc2Cl)cc1OCCN1CCC(Cc2cc3ccccc3[nH]2)CC1`, for which the inhibition is 3.32%.

For another assay, the target named is Hexose transporter 1 (Plasmodium falciparum) (UniProt O97467). Put plainly: ST_JUDE_LEISH: Cytotoxicity at 2uM final concentration against transgenic Leishmania Mexicana promastigotes LmPfHT that are glucose transport deficient and complemented with the Plasmodium falciparum hexose transporter. Activity is measured by DNA content using SYBR green in vitro. It counts as functional.
On to `CCCCCN1CCCC1CNS(=O)(=O)c1ccc(C(=O)Nc2ccc(C(F)(F)F)cc2)cc1` (stereo not given), for which the inhibition was 3.41%.

Turning to `N=C(N)NCCN(Cc1ccccc1)c1ccc(Cl)cc1`, the inhibition was -0.96%.

As for `COc1ccc(N2CCN(CCCCNC(=O)c3ccc(NC(=O)c4ccc(Cl)c(Cl)c4)cc3)CC2)c(OC)c1`, the inhibition came to 1.72%.

`CN(C(=O)/C=C/c1c(Cl)cccc1Cl)C1CCN(CCCCCNC(=O)/C=C/c2ccc(Cl)c(Cl)c2)CC1`: the inhibition was found to be 2.38%.

For `Nc1nc(N)c2c(ccc3c2ncn3Cc2ccccc2)n1`, the inhibition is 13.7%.

Turning to `CNC(=O)c1cncc(/C=C/c2ccccc2S(N)(=O)=O)c1`, the inhibition was 4.59%.

With `CCCc1cc(C)ccc1OCCCON1C(NC(=O)OCC)=NC(NC(=O)OCC)=NC1(C)C`, the inhibition came out at 1.76%.

Regarding `COc1ccc(-c2ccc(NC(=O)c3cccc(F)c3)cc2)cc1CN1CCCN(C)CC1`, the inhibition was 2.56%.

Consider `COCCN1CCN(Cc2ccc(-c3cccc(-c4nc5ccccc5[nH]4)c3)cc2)CC1`, for which the inhibition is -1.3%.

With `CCCCCC(C)NC[C@@H](O)[C@H](Cc1ccccc1)NC(=O)c1cc(NCC)cc(N2CCCCS2(=O)=O)c1` (stereo not given in full), the inhibition is 1.3%.

Consider `Cc1ccc(NC(=O)Nc2ccccc2F)cc1-c1ccc(C(=O)Nc2ccncc2)cc1`, for which the inhibition amounted to 1.06%.

Turning to `CN1CCN(c2ccc(-c3nc4ccc(OCc5cc(Cl)cc(Cl)c5)c(C(N)=O)c4[nH]3)cc2)CC1`, the inhibition came to 5.73%.

For the compound `CC(C)Oc1cc(-c2ccc(S(C)(=O)=O)cc2)nc(N(Cc2cccc(F)c2F)Cc2cccc(F)c2F)n1`, the inhibition came out at 0.65%.

Consider `Cc1cc(Br)cnc1CCCCNC1=NC(=O)CN1C`, for which the inhibition is -0.02%.

For `CC(C)(C)c1ccc2[nH]c(-c3ccc(C(=O)NCc4cccc(C(F)(F)F)c4)cc3)nc2c1`, the inhibition stood at 0.63%.

On to `CN(c1ccc(F)cc1)S(=O)(=O)c1ccc(Cl)c(C(=O)Nc2cccc(C#N)c2)c1`, for which the inhibition is 3.52%.

Take `Cc1cccc2nc(-c3ccc(-c4ccc(CNCC5CCCO5)cc4)cc3)[nH]c12` (stereo not given): the inhibition stood at 14.9%.

As to `c1cc(CNCCc2ccncc2)cc(-c2ccc(-c3nc4ccccc4[nH]3)cc2)c1`, the inhibition was determined as 2.38%.

Take `COc1ccc(C(C(=O)NC2CCN(C[C@H](O)c3ccnc4ccc(OC)cc34)CC2)N2CCN(c3ccc([N+](=O)[O-])cc3)CC2)cc1` (stereo not given in full): the inhibition turned out to be 1.79%.

For the compound `CNCc1cccc(-c2ccc3ccnc(N)c3c2)c1`, the inhibition amounted to 10.7%.

With `COc1ccc(S(=O)(=O)N(c2cc(Br)cc3c2OCC3)S(=O)(=O)c2ccc(OC)c(N3CCN(C)CC3)c2)cc1N1CCN(C)CC1`, the inhibition was found to be 0.62%.

Turning to `Cc1cccc(-c2cc3cc(Nc4ccnc5cc(-c6nccs6)ccc45)ccc3[nH]2)c1`, the inhibition is -0.37%.

For the compound `CC(=O)Nc1nc(C(=O)Nc2cccc(-c3ccc(-c4nc5cccc(C)c5[nH]4)s3)c2)cs1`, the inhibition is 11.9%.

As for `CC1(C)N=C(N)N=C(NOCc2ccc(Cl)c(Cl)c2)N1`, the inhibition is 1.13%.

As to `CC[C@H](NC(=O)c1c(CN2CCC(N3CCCCC3)CC2)c(-c2ccccc2)nc2c(Cl)c(O)ccc12)c1ccccc1`, the inhibition amounted to 6.81%.

With `O=[N+]([O-])c1cccc(-c2nc(-c3ccc(Br)cc3)[nH]c2-c2ccc(Br)cc2)c1`, the inhibition amounted to 4.88%.

Take `c1ccc(Oc2ccc(Nc3ccnc(Nc4ccc(OCCN5CCCCC5)cc4)n3)cc2)cc1`: the inhibition stood at 12.8%.

Regarding `CCc1cn2c3c(cc(C(=O)N[C@@H](Cc4ccccc4)[C@H](O)CN[C@@H](C)CC)cc13)N(C)S(=O)(=O)CC2`, the inhibition came out at 2.23%.

Turning to `Cc1cc(CNC(c2ccccc2)C2CCC2)cc(C)c1O` (stereo not given), the inhibition is 14.3%.

In the case of `CCCCCn1c(Sc2ccc(C#N)c([N+](=O)[O-])c2)nnc1-c1ccc(OC)cc1`, the inhibition came to 6%.

For `COc1cc(Cc2cnc(N)nc2N)c2c(c1OC)OC(C)(C)C=C2`, the inhibition came to 5.13%.

Take `Cc1cc(N2CCOCC2)nc(Nc2ccc(NC(=O)c3cccc4ccccc34)cc2)n1`: the inhibition worked out at 8.47%.

Turning to `CC1Cc2ccccc2N1S(=O)(=O)c1cccc(C(=O)Nc2nc(-c3ccccn3)cs2)c1` (stereo not given), the inhibition worked out at 14.6%.

Consider `CCOc1ccc(-c2nonc2NC(=O)c2ccccc2Cl)cc1OCC`, for which the inhibition was 7.22%.

On to `COc1ccc(CNCc2ccc(-c3cccc(-c4nc5ccccc5[nH]4)c3)cc2)cc1`, for which the inhibition stood at 6.56%.

For `Cc1cc(CN2CCCC(OC(c3ccc(F)cc3)c3ccc(F)cc3)C2)ccc1O` (stereo not given), the inhibition was determined as 4.88%.

On to `O=C(Nc1ccon1)c1cc(-c2cccnc2)nc2ccc(Cl)cc12`, for which the inhibition was 3.36%.

Turning to `Cn1cnc2c(Nc3ccncc3)nc(-c3ccc4c(c3)OCO4)nc21`, the inhibition was 6.78%.

As to `CN(C)CCCN1C(=O)c2[nH]nc(-c3ccc(Cl)cc3O)c2C1c1ccc(Cl)cc1` (stereo not given), the inhibition was 0.66%.

As for `COc1ccc(NC(=O)/C=C/c2ccccc2Cl)cc1OCCN1CCC(Cc2cc3ccccc3[nH]2)CC1`, the inhibition was found to be 1.85%.
